# Measured values taken from PubChem BioAssay AID686979 (National Center for Advancing Translational Sciences (NCATS), 2013).
# Hit rate of the full screen: of about 420,000 compounds, about 50,000 (12%) were called active. Another 26% or so got no clear call; they are omitted. The entries come from a sample that favours actives as a whole. Unmarked numbers belong to inactive results. Calls follow the shape of the dose curve; as a rule, active = well fitted inhibition curve with a large enough effect; inconclusive = small, poorly fitted or top-dose-only effect; inactive = flat fitted curve, though single readings scatter. Where a SMILES comes first, the peptide text is derived from it. [ ]: non-standard residue; d: D form. The star is where a group is joined. PhAc = O=C(Cc1ccccc1)*
# Experiment: qHTS for Inhibitors of human tyrosyl-DNA phosphodiesterase 1 (TDP1): qHTS in cells in presence of CPT; also: nearly all actives have a fitted effect of over 55% in size
# Details: chicken DT40 Tdp1-/-;hTDP1 cells + 20 nM CPT, ATP luminescence, 48 h; series mostly up to 46.2 µM; activity change, negative = growth inhibition: at the top concentration
# How it was run: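 Cell growth measured by CellTiter-Glo luminescence after a minimum 48 h, 37 C compound exposure with 20 nM CPT in Tdp1-knockout DT40 cells stably expressing hTDP1, seeded 400/well; qHTS titration format.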
# % is scaled to controls: 0 for no effect and ±100 for the full control effect; potency is read from the fitted curve at half-maximal effect.
SMILES,"activity change, negative = growth inhibition",Potency
COc1ccccc1-c1cc(C(=O)N2CCCCC2)no1,-28.7%,
Cc1ccc(C)c(NC(=O)COC(=O)Cn2c(C)csc2=O)c1,-13.9%,
CCCc1c2oc(C(=O)O)cc(=O)c2cc2c(=O)cc(C(=O)O)n(CC)c12,16.1%,
Cc1cc(C)n(-c2nc(O)cc(=O)[nH]2)n1,8.2%,
COc1ccc(/C=C(/CC(=O)Nc2ccc(C)cc2)c2nc3ccccc3s2)cc1,12.5%,
CC(NS(=O)(=O)c1ccccc1)c1n[nH]c(=S)n1-c1ccccc1 (stereo unspecified),2.51%,
O=[N+]([O-])c1cc2ccccc2nc1-c1ccccc1,-16%,
COc1ccc2c(c1)CCc1cnc(-n3ncc(C(=O)NCc4cccnc4)c3C3CC3)nc1-2,-5.66% [at 9.04 µM],
CC(NC(=O)c1ccccc1)C(=O)Nc1ccccc1 (stereo unspecified),4.22%,
CCC(=O)Nc1ccc(C(=O)Nc2cccc(OC)c2)cc1,5.12%,
COC(=O)[C@@H](Cc1ccccc1)NC(=O)NCCc1ccccc1,0.102%,
COc1ccc(CCN(C)C(=O)C2CCCN(Cc3ccc(OC)c(OC)c3)C2)cc1OC (stereo unspecified),34.4%,
Cc1cc(C)cc(NS(=O)(=O)c2ccc(-c3cc(C)no3)s2)c1,,2.59 µM (active)
O=S(=O)(NCc1ccccc1Br)c1ccccc1Br,-15.5%,
Cc1ccccc1OC/C(O)=C(\C#N)c1nc2ccccc2[nH]1,-3.62%,
CCSc1nnc(NC(=O)c2ccc(C)cc2)s1,-18.9%,
O=C(NCc1ccccc1Cl)C1CCCN1S(=O)(=O)c1ccc(F)cc1 (stereo unspecified),-27.9%,
CCc1nc2ccc(C(=O)N(C)CCN(C)C)cn2c1N(CC)CCOC,5.06%,
O=C(CSc1nc(-c2ccco2)cc(C(F)(F)F)n1)N1CCc2ccccc2C1,-27.6%,
CCOc1cc(C)c(S(=O)(=O)NCc2ccccn2)cc1C,12.8%,
Cc1cc(C)c(CN2CCN(C(=O)Cn3ccc(NC(=O)OCc4ccccc4)nc3=O)CC2)c(C)c1,,5.17 µM (active)
CCCNC(=O)C1(C)CCCN(Cc2cccc(C(F)(F)F)c2)C1 (stereo unspecified),,18.4 µM (active)

SMILES,"activity change, negative = growth inhibition",Potency
O=C(NCCCNC(=O)NC1CCCCC1)NC1CCCCC1,-19.5%,
N#CC1(Nc2ccc3c4c(cccc24)CC3)CCCCC1,-7.33%,
COc1ccccc1C(=O)NCc1nnc(SC(C)C(=O)Nc2nccs2)n1C (stereo unspecified),-3.89%,
O=S(=O)(/N=C(/Nc1ccccc1)c1ccccc1)c1cccs1,-15.8%,
Cc1cc(=O)[nH]c(N/N=C/c2ccc3c(c2)OCCO3)n1,-4.75%,
O=C(COC(=O)c1cccc(Cl)c1Cl)NC1CCCCCC1,-6.28%,
COc1ccc(-c2c(C(C)=O)c(C)nc3sc4c(=O)n(-c5ccc(C)cc5)nnc4c23)cc1,-13.4%,
CSCCC(NC(=O)c1ccc(Cl)cc1Cl)C(=O)NNC(=O)c1csc(N2CCOCC2)n1 (stereo unspecified),4.89%,
Cc1ccc(C(O)P(=O)(OC(C)C)c2ccc(N(C)C)cc2)cc1 (stereo unspecified),11.2%,
O=C1CS(=O)CN1c1ccc(Oc2ccccc2)cc1 (stereo unspecified),-3.4%,
Cc1cc(/C=C(/C#N)C(=O)Nc2ccc(Cl)cc2)c(C)n1-c1cccnc1,-22%,
CC1(C)CC(=O)c2cnc3nc4ccccc4n3c2C1,-28.7%,
O=S1(=O)CCOC[C@H](Cc2ccccc2)N1Cc1ccccc1Br,-0.698%,
CCCCN(CC(=O)NC(C)(C)C)C(=O)C(=O)Nc1ccc2c(c1)OCCO2,1.35%,
COc1ccc(/C=C2\SC(=S)N(CCC(=O)Nc3cccc(C(=O)O)c3)C2=O)cc1OC,-14.9%,
O=C(COc1ccccc1)Nc1ccc(F)cc1,-2.03%,
Cc1cc(C)c2c3c(sc2n1)C(c1ccccc1)C(C#N)=C(N)O3 (stereo unspecified),-20.3%,
O=C(OCN1C(=O)c2ccccc2C1=O)/C(=C\c1ccco1)NC(=O)c1ccccc1,1.01%,
COc1ccccc1NS(=O)(=O)c1ccc(C(=O)N2CCN(c3ccccc3O)CC2)cc1,,18.4 µM (active)
CC(C)OC(=O)CN1CCN(c2ccc(Cl)cc2)CC1,-10%,
Cc1cccc(-n2ncc(Cl)c(Cl)c2=O)c1,,5.17 µM (active)
COc1ccc(OC)c(NC(=O)c2ccc3c(c2)CCN3S(C)(=O)=O)c1,-16.5%,

SMILES,"activity change, negative = growth inhibition",Potency
COCCn1c(SCC(=O)Nc2ccc(F)cc2F)nc2c(c1=O)SCC2,-8.27%,
COc1ccccc1CNC(=O)COn1nnc2ccc(S(=O)(=O)N3CCOCC3)cc21,-23.6%,
CCOC(=O)c1ccc(-c2ccc(/C=C(\C#N)C(=O)Nc3ccc(OCC)cc3)o2)cc1,-5.81%,
c1ccc(C2=Nc3cccc4cccc(c34)N2)cc1,,7.31 µM (active)
CC(N)(C(=O)O)c1ccc(-c2nn[nH]n2)cc1 (stereo unspecified),-21.6%,
COC(=O)CN1C(=O)[C@H]2[C@@H](/C=C/c3ccccc3)N3C(=O)CN(Cc4ccccc4)C(=O)[C@@]3(Cc3ccccc3)[C@H]2C1=O,-9.59%,
COc1ccc(/C=N/Nc2ccccc2C(=O)O)cc1,-1.82%,
CNc1cncc(-c2ccc(NS(C)(=O)=O)cc2)n1,,2.91 µM (active)
COc1ccc(-c2cc(=O)oc3cc(OCC(=O)N(C)C4CCS(=O)(=O)C4)ccc23)cc1 (stereo unspecified),-10.4%,
C(=Nc1ccc(/C=C/c2ccnc3ccccc23)cc1)Nc1ccc(/C=C/c2ccnc3ccccc23)cc1,,10 µM (active)
CCCCCc1c(-c2ccc(OC)c(OC)c2)ncn1CCc1ccccc1OC,,2.31 µM (active)
CS(=O)(=O)c1ccc2nc(NC(=O)C3C4C=CC(C4)C3C(=O)O)sc2c1 (stereo unspecified),,inactive
CSc1ccccc1C(=O)OCC(=O)N1CCN(C(C)=O)CC1,-0.484%,
O=C(/C=C/c1ccco1)NC(=S)N1CCCCC1,-15%,
CCn1nc(C)c(NC(=O)/C=C/c2ccc(OC)c(COc3ccc(Br)cc3)c2)c1C,,16.4 µM (active)
O=C(COC(=O)Cc1ccccc1F)NCCc1ccccc1,4.14%,
CN1CC(O)c2cc(N=NC(N)=O)c(O)cc21 (stereo unspecified),,inactive
CCCc1ccc(C(=O)[C@@H]2[C@@H](C(C)=O)N3c4ccc(F)cc4C=C[C@@H]3[C@@]23C(=O)Nc2ccccc23)cc1,,23.1 µM (active)
Cc1ccc(-c2noc(CCC(N)=O)n2)cc1,-5.46%,
CCN(CC(=O)Nc1c(F)cccc1F)C(=O)c1cnc(C)cn1,1.54%,
Oc1c(C(c2ccccn2)N2CCOCC2)ccc2cccnc12 (stereo unspecified),,16.4 µM (active)
CCOC(=O)C1CCN(c2csc3ccc(C)cc3c2=O)CC1,4.08%,

SMILES,"activity change, negative = growth inhibition",Potency
CC/C(C)=N/Nc1nc2sc3c(c2c(=O)[nH]1)CC(C)(C)OC3,1.97%,
Cc1cccc2[nH]c(CN(C)C(=O)C3CCC(=O)N(CCc4ccccc4)C3)nc12 (stereo unspecified),-9.24%,
CC(=O)Nc1ccc(S(=O)(=O)N2CCC(NC(=O)c3ccccc3)CC2)cc1,-4.74%,
COc1ccc(-n2cnnc2SCC(=O)Nc2cccc(S(N)(=O)=O)c2)cc1,-3.28%,
Cc1ccc(-n2ncc3c(NCCCn4ccnc4)ncnc32)cc1Cl,,20.6 µM (active)
Cc1cccc(Cn2c(SCCO)nc3c2c(=O)n(C)c(=O)n3C)c1,,25.9 µM (active)
CC(=O)N1c2ccccc2CC1C(=O)N1CCN(c2ccc(F)cc2)CC1 (stereo unspecified),-18.4%,
Cc1c(C(C)CCCO)oc(=O)c2c1Oc1c(C)c(C(C)C[C@@H](C)O)oc(=O)c1C2 (stereo partly specified),4.27%,
CCCCN1C(=O)/C(=C(/C#N)C(N)=O)c2ccccc21,-25.4%,
COc1ccc(CCNC(=S)N2CCN(S(=O)(=O)c3ccc(Cl)cc3)CC2)cc1,-3.02%,
Cc1ccc(CSc2oc(-c3cccs3)nc2S(=O)(=O)c2ccc(C)cc2)cc1,,13 µM (active)
CCN(CC)S(=O)(=O)c1ccc(Cl)c(NC(=O)c2ccncc2)c1,7.34%,
CCCCOc1ccc(CON(C(C)=O)C(C)=O)cc1Cl,-14.4%,
CC(C)C[C@@H](NC(=O)[C@H]1CCCN1C(=O)Cc1ccccc1)C(N)=O (PhAc-[dP]-[dL]-NH2),-1.96%,
CN(C)c1ccc(CNC23CN4CN(CN(C4)C2)C3)cc1,,8.2 µM (active)
CCOc1cc2c(Cl)ncnc2c(OCC)c1OCC,1.52%,
O=C(O)/C=C/C(=O)NNc1ccc([N+](=O)[O-])cc1,,20.6 µM (active)
CC1CCCCN1C(=O)CCS(=O)(=O)Cc1ccccc1 (stereo unspecified),-3.67%,
Cc1sc2ncnc(SCC(=O)NC3CCS(=O)(=O)C3)c2c1C (stereo unspecified),0.145%,
CC1=NN(C(=O)CCCc2ccccc2)C(O)(C(F)(F)F)C1 (stereo unspecified),3.77%,
CCc1nnc(SCc2cccc(F)c2)nc1CC,-1.89%,
COc1ccc(C(=O)Nc2c(N)nc(SCC(=O)Nc3ccc(C(C)=O)cc3)[nH]c2=O)cc1,-4.08%,

SMILES,"activity change, negative = growth inhibition",Potency
Cc1cccc(C)c1NC(=O)CN1CCN(c2ccc(F)cc2)CC1,,14.6 µM (active)
COc1ccc(C(=O)COC(=O)c2ccc3ccccc3n2)cc1,,20.6 µM (active)
CC12CCC(C(=O)N3CCN(c4ncccn4)CC3)(c3nc4ccccc4nc31)C2(C)C (stereo unspecified),-11.1%,
CCOC(=O)C1CCCN(C(=O)c2cccc3ccccc23)CC1 (stereo unspecified),5.97%,
Cc1ccc2nc(N3CCN(C(=O)c4ccco4)CC3)sc2c1,7.4%,
Cc1cc(OCC(=O)Nc2c(C)n(C)n(-c3ccccc3)c2=O)ccc1[N+](=O)[O-],-3.95%,
O=C(Cc1ccc(-n2c(=O)c3sccc3n(Cc3ccc(F)cc3)c2=O)cc1)NCc1ccco1,,16.4 µM (active)
O=C(Nc1ccccc1)N1CCC(C(=O)N2CCN(Cc3ccccc3)CC2)CC1,-23.9%,
O=C(CN1C(=O)CCn2nc(-c3ccccc3)cc21)NCc1ccccc1,-2.41%,
CNC(=O)C1CC(=O)N(c2ccc(OCC(=O)Nc3ccccc3C)cc2)C1 (stereo unspecified),6.86%,
CC1CCN(S(=O)(=O)c2ccc3c(c2)n(C)c(=O)n3C)CC1,0.293%,
Cc1c(C(=O)N2CCCc3ccccc32)oc2ccccc12,-15.4%,
CCc1noc(C)c1C(=O)N1CCCC(N2CCN(c3ccc(F)cc3)CC2)C1 (stereo unspecified),-15.5%,
CCOC(=O)c1ccccc1NC(=O)CSc1nc2c(sc(=S)n2CC)c(=O)[nH]1,-25.9%,
CC(C)NC(=O)N1CC[C@@]2(CCCN(C(=O)c3ccco3)C2)C1,0.86%,
O=S(=O)(NCC1CC1)c1ccc(F)c(Cl)c1,8.32%,
O=S(=O)(Nc1ccccc1Br)c1cccs1,9.21%,
O=C(Nc1cccc(C(=O)NC2CC2)c1)c1ccc(F)c(S(=O)(=O)N2CCOCC2)c1,-23.2%,
